NIH3T3 tox = Cytotoxic Profiling in NIH 3T3 Cell Line of Diverse Libraries Using Quantitative High-Throughput Screening | NIH 3T3 viability, CellTiter-Glo ATP luminescence, 48-72 h | Potency, µM (highest dose often 96.7 µM), without a hit: top-dose activity change, negative = cytotoxicity, most hits filed as inhibitors | hit rate 4.3% among 94,000 | AID 1345082, 2018; also: % is scaled to controls: 0 for no effect and ±100 for the full control effect; nearly all actives have a fitted effect of over 55% in size
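Cytotoxicity is measured as loss of cellular ATP: NIH 3T3 cells (400/well) are exposed to compound for 48 or 72 hr at 37 °C, then CellTiter-Glo luminescence is imaged after 10 min at room temperature.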
NPR1 antag = Natriuretic polypeptide receptor (hNpr1) antagonism - Primary qHTS. hit rate 1.6% among 76,000. AID 1347048, 2019. Atrial natriuretic peptide receptor 1 (Homo sapiens), P16066. HEK293 hNpr1 GloSensor cGMP, ANP-stimulated luminescence. Potency, µM (titrated, usually from 46.3 µM), without a hit: at the highest dose activity change, negative = inhibition, actives largely listed as inhibitors; calls by dose curve; also: % is scaled to controls: 0 for no effect and ±100 for the full control effect; nearly all actives have a fitted effect of over 60% in size
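Compound pre-incubated 30 min at room temperature on GloSensor-loaded HEK293 cells stably carrying hNpr1 and the pGS-40F cGMP biosensor. Stimulation uses hNppA at 0.1 nM final; luminescence is taken at baseline and 20 min post-agonist.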
FLuc inh = Firefly luciferase inhibition profiling of diverse chemical library using quantitative high-throughput screening | purified P. pyralis luciferase, luminescence, biochemical | Potency, µM (doses to about 115 µM), hits mostly inhibitors | hit rate 2.5% among 76,000 | AID 1347043, 2019; also: % is scaled to controls: 0 for no effect and ±100 for the full control effect; nearly all actives have a fitted effect of over 65% in size
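Luminescence read by CCD imager after adding enzyme (10nM final) to wells holding compound, titrated in qHTS. Substrates 10uM each D-luciferin and ATP; buffer 50mM Tris acetate pH 7.5, 10mM Mg acetate, Tween-20, BSA.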
HEK293 tox = Cytotoxic Profiling in HEK 293 Cell Line of Diverse Libraries Using Quantitative High-Throughput Screening. hit rate 6.6% among 94,000. AID 1345083, 2018. HEK 293 viability, ATP luminescence (CellTiter-Glo), 48-72 h. Potency, µM (series often up to 115 µM), inactives show top-dose activity change, negative = cytotoxicity, hits mostly inhibitors; also: % is scaled to controls: 0 for no effect and ±100 for the full control effect; nearly all actives have a fitted effect of over 60% in size
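250 HEK 293 cells/well; compound by pintool; incubated 48 or 72 hr at 37 degree Celsius; CellTiter-Glo added, 10 min RT, luminescence imaged.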
GPT2 inh = Primary qHTS assay for inhibitors of Glutamate pyruvate transaminase 2 (GPT2) | AID 1671188, 2021 | Alanine aminotransferase 2 (Homo sapiens), Q8TD30 | Recombinant GPT2, coupled pyruvate oxidase/HRP Amplex Red fluorescence | Potency, µM (series often up to 57.7 µM), inactives show at the top dose activity change, negative = inhibition, actives largely listed as inhibitors | hit rate 0.25% among 100,000; also: % is scaled to controls: 0 for no effect and ±100 for the full control effect; nearly all actives have a fitted effect of over 60% in size
Target sequence (Q8TD30 whole entry, looked up): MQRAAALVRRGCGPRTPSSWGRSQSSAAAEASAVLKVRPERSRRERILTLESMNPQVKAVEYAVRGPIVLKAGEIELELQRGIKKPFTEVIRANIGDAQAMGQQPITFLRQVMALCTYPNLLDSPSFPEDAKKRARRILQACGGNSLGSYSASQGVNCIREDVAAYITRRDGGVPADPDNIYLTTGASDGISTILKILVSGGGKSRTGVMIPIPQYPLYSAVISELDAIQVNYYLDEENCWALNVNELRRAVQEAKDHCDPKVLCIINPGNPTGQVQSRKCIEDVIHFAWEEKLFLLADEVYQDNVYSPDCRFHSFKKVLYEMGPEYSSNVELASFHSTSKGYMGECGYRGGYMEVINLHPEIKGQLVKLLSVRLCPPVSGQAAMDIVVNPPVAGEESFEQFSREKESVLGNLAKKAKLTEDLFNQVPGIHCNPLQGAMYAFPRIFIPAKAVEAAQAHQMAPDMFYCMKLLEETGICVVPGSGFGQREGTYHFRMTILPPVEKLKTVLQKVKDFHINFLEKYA
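Inhibition is scored from Amplex Red fluorescence generated when pyruvate oxidase and HRP act on pyruvate released by GPT2. Reactions contain 10ng/uL enzyme, 250uM a-KG and 2mM L-alanine and run 30 min at room temperature.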
Npr1 antag conf = Natriuretic polypeptide receptor (hNpr1) antagonism - Confirmation; shares compounds with NPR1 antag; HEK293 hNpr1 cGMP GloSensor luminescence, ANP-stimulated; Potency, µM (highest dose often 57.6 µM), inactives show at the highest dose activity change, negative = inhibition, most hits filed as inhibitors; hit rate 76% among 1,400; AID 1347044, 2019; calls by dose curve; also: nearly all actives have a fitted effect of over 70% in size
Npr2 selectivity = Natriuretic polypeptide receptor (hNpr2) antagonism - Subtype selectivity assay | HEK293 hNpr2 GloSensor cGMP luminescence, CNP-stimulated | Potency, µM (doses to about 57.6 µM), inactives show top-dose activity change, negative = inhibition, hits mostly inhibitors | AID 1347046, 2019 | shares compounds with NPR1 antag | hit rate 67% among 1,400; calls by dose curve; also: nearly all actives have a fitted effect of over 70% in size
FLuc counter = Natriuretic polypeptide receptor (hNpr1) antagonism - Confirmation firefly luciferase (FLuc) inhibition counterscreen; shares compounds with NPR1 antag; purified FLuc enzyme, luminescence, Km substrate; Potency, µM (series often up to 57.6 µM), without a hit: top-dose activity change, negative = inhibition, hits mostly inhibitors; hit rate 0.7% among 1,400; also: 0% is about no effect
GloSensor ctrl = Natriuretic polypeptide receptor (hNpr1) antagonism - Counterscreen GloSensor control cell line. shares compounds with NPR1 antag. HEK293 GloSensor cGMP, SNP-stimulated, luminescence. Potency, µM (series often up to 57.6 µM), for the others: at the top dose activity change, negative = inhibition, most hits filed as inhibitors. hit rate 69% among 1,400; calls by dose curve; also: % is scaled to controls: 0 for no effect and ±100 for the full control effect; nearly all actives have a fitted effect of over 70% in size
* marks the source's active call; other numbers are inactive results; i = inactive; ? = inconclusive; . = not tested or not shown; [ ] = remark or other dose. Hits are enriched below; roughly 10% of the tested compounds scored in any of these assays. Unless noted, calls follow the shape of the dose curve; as a rule, active = well fitted curve in the direction sought with a large enough effect; inconclusive = small, poorly fitted or top-dose-only effect, or another doubt; inactive = no such curve, though single readings can be large; an effect the other way counts as inactive or inconclusive. Potency is read from the fitted curve at half-maximal effect.

SMILES	NIH3T3 tox	NPR1 antag	FLuc inh	HEK293 tox	GPT2 inh	Npr1 antag conf	Npr2 selectivity	FLuc counter	GloSensor ctrl
CCN1c2cc(C(=O)Nc3ccc(C(F)(F)F)cc3)ccc2C(=O)N2CCCCC21 (centres undefined)	?	-4.5%	i	?	i	.	.	.	.
CN(Cc1noc(C2CCCC2)n1)c1cc(C2CC(O)C2)ncn1 (centres undefined)	?	?	i	-44.0%	4.7%[11.5 µM]	21.7µM*	?	0.9%	21.7µM*
O=C(CC(c1ccc(F)cc1)c1cn(Cc2ccccc2)c2ccc([N+](=O)[O-])cc12)N1CCOCC1 (centres undefined)	?	10µM*	i	?	0.0%	24.3µM*	24.3µM*	-0.1%	19.3µM*
COc1ccc(C(=O)N2CC(=O)N(Cc3c(OC)cccc3OC)CC(O)C2)cc1 (centres undefined)	?	.	.	-23.4%	.	.	.	.	.
CCc1noc(CC2CCOC3(CCN(S(=O)(=O)c4ccc(F)c(F)c4)CC3)C2)n1 (centres undefined)	?	10µM*	i	79.4µM*	-1.6%	21.7µM*	?	-0.7%	?
CSc1cccc(NC(=O)C2CCCN(c3cnc4nc(C)c(C)nc4c3)C2)c1 (centres undefined)	-17.6%	3.0%	i	-12.5%	i	.	.	.	.
c1ccc(-c2ccc3ncc(Nc4ccc(N5CCOCC5)cc4)n3n2)cc1	?	2.2%[70.6 µM]	i	?	i	.	.	.	.
COc1ccc(C(=O)Nc2ccc(-c3noc([C@@H]4CCCN4Cc4c[nH]c5ccccc45)n3)cn2)cc1	?	10µM*	i	?	2.1%	10.9µM*	19.3µM*	-5.4%	10.9µM*
O=C(c1ccccc1)N1CCN(C(=O)c2cccc(-c3ccccn3)c2)CC1	-11.9%	.	.	-11.0%	-3.1%	.	.	.	.
O=C(CCC1CCCC1)N1CCC2(CC1)CC(N(C(=O)c1ccccc1)C1CC1)CCO2 (centres undefined)	?	?	i	?	i	?	-27.5%	0.1%	?
CCn1cc(CNC(=O)c2ccc(OC3CCN(S(=O)(=O)N(C)C)CC3)cc2)cn1	-28.6%	12.6µM*	i	?	i	19.3µM*	19.3µM*	-2.9%	10.9µM*
Clc1cccc(-c2cnc([C@@H]3COCCN3Cc3cnc4ccccc4c3)[nH]2)c1	79.4µM*	28.2µM*	i	63.1µM*	0.3%[88.5 µM]	?	?	-1.3%[86.2 µM]	?
Cc1nn2c(c1-c1ccccc1-c1ccccc1)N(CCC(C)C)CCC2	8.91µM*	1.58µM*	i	7.94µM*	-14.5%[88.5 µM]	0.994µM*	1.57µM*	-13.5%[86.2 µM]	0.789µM*
COc1ccccc1CNC(=O)C1(c2ccc(NC(=O)C3CC3)cc2)CCCCC1	?	3.9%	i	1.7%	i	.	.	.	.
Cc1nc(CN2CC3(CCN(C)C3)c3cc(C(=O)NCC4CC4)ccc32)cs1 (centres undefined)	?	0.8%[70.6 µM]	i	-36.9%[172 µM]	-24.1%[88.5 µM]	.	.	.	.
COc1ccc(C(=O)Nc2ccc(-c3noc([C@@H]4CCCN4Cc4ccco4)n3)cn2)cc1	?	12.6µM*	i	?	0.3%	13.7µM*	19.3µM*	?	17.2µM*
CC(=O)N1CCN(CCCn2nc3n(c2=O)CCCC3)CC1	-1.1%[138 µM]	.	.	i	.	.	.	.	.
O=C(Nc1cccc(F)c1)C1CCN(C(=O)c2ncn3c2COC(c2ccc(F)cc2)C3)CC1 (centres undefined)	-7.0%	?	i	?	?	?	-14.2%	-22.3%	?
COc1cccc(-c2noc(CC3CCN(C(=O)c4ccccc4C)CC3)n2)c1	?	12.6µM*	i	?	3.3%	12.2µM*	17.2µM*	-4.8%	12.2µM*
CC(=O)N1CCn2c(nnc2C2CCCN2Cc2scnc2C)C1 (centres undefined)	i	.	.	i	0.4%	.	.	.	.
CCCc1cc(CN(C)c2nc(CCN)nc3sc(C)c(C)c23)[nH]n1	?	-24.4%	i	35.5µM*	1.0%	-25.4%	?	5.6%	2.4%
CC1=C[C@@H](CN2CCOCC2)[C@H](C(C)C)C[C@H]1Cc1nnc(-c2ccncc2)o1	?	?	i	?	2.3%[88.5 µM]	?	-27.0%[86.2 µM]	2.5%[86.2 µM]	-16.2%[86.2 µM]
O=C(Nc1ccccc1F)N1CCN(c2ccc3nnc(-c4ccccc4)n3n2)CC1	?	.	.	-17.5%	.	.	.	.	.
O=C(Nc1ccc(Cl)cc1)c1nc2c(o1)CCN(CC1CCCC1)CC2	?	28.2µM*	i	?	3.4%[88.5 µM]	35.3µM*	31.4µM*	-14.0%[86.2 µM]	25µM*
O=C(Nc1ccc(F)cc1)c1c[nH]c2cccnc12	?	.	.	?	i	?	?	4.44µM*	22.2µM*
O=C(c1ccc(F)cc1Cl)N1CCC(Cc2nc(-c3ccccc3)no2)CC1	?	5.62µM*	i	?	-26.2%	5.44µM*	5.44µM*	-1.0%	4.32µM*
COCCn1c(=O)c2c(n1Cc1ccccc1)CN(Cc1cccc(C)n1)CC2	?	-3.5%[70.6 µM]	i	-9.7%[172 µM]	i	.	.	.	.
Fc1cccc(Nc2cnc3ccc(-c4ccccc4)nn23)c1	?	-20.7%[70.6 µM]	?	?	?	.	.	.	.
Cc1ccccc1C(=O)N1CCC2(CC1)N=C(c1ccc(Br)cc1)NO2	?	14.1µM*	i	?	i	27.3µM*	24.3µM*	1.7%	24.3µM*
